# Assay results: PubChem BioAssay (NCI)
# Compounds without any hit were thinned out: in the full panel of roughly 79,000, 15% have a hit. A number with no mark means an inactive call. The source made the active and inactive calls. No stated cut-off is given here; in the data, active means growth inhibition above about 70%; inactive means the rest.
# What was measured:
# [1] = NCI Yeast Anticancer Drug Screen. Data for the rad50 strain (AID 155);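 further: 0% = growth of vehicle-only cultures of the same strain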; settings: S. cerevisiae rad50 strain growth inhibition, stronger effect = higher value
# Procedure, shortened: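 Inhibition values express reduced yeast growth in compound-treated cultures relative to vehicle-treated controls.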
# [2] = NCI Yeast Anticancer Drug Screen. Data for the mec2-1 strain (AID 157); settings: S. cerevisiae mec2-1 strain, stronger effect = higher value
# Procedure, shortened: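 Yeast mec2-1 mutant treated with compound. Readout: growth inhibition vs vehicle controls.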
# [3] = NCI Yeast Anticancer Drug Screen. Data for the sgs1 mgt1 strain (AID 161);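 further: 0% = growth of cultures given vehicle only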; settings: S. cerevisiae sgs1 mgt1 strain, stronger effect = higher value
# Procedure, shortened: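 Read-out: growth inhibition vs vehicle controls. Cells: mutant yeast strain deficient in DNA damage repair.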
# [4] = NCI Yeast Anticancer Drug Screen. Data for the cln2 rad14 strain (AID 165);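 further: 0% = growth equal to vehicle treated cultures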; settings: S. cerevisiae cln2 rad14 strain, stronger effect = higher value
# Procedure, shortened: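 cln2 rad14 yeast strain; compound exposure; growth inhibition read vs vehicle controls.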
# [5] = NCI Yeast Anticancer Drug Screen. Data for the bub3 strain (AID 167); settings: S. cerevisiae bub3 mutant strain, stronger effect = higher value
# Procedure, shortened: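 Steps: expose the mutant yeast strain to compound; grow alongside vehicle-treated cultures; measure growth; express inhibition against the vehicle cultures.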
# [6] = NCI Yeast Anticancer Drug Screen. Data for the mlh1 rad18 strain (AID 175); settings: S. cerevisiae mlh1 rad18 strain growth inhibition, stronger effect = higher value
# Procedure, shortened: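 Yeast w/ defined DNA-repair lesions; compound exposure; growth vs vehicle controls → % inhibition.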
# [7] = at 5.0 µM (retest, dose inferred, filed as 0.5)
# [8] = at 50.0 µM (retest, dose inferred, filed as 5.0)
Compound,"growth inhibition [1, 7]","growth inhibition [1, 8]",growth inhibition ([1]; at 50.0 µM),"growth inhibition [2, 7]","growth inhibition [2, 8]",growth inhibition ([2]; at 50.0 µM),"growth inhibition [3, 7]","growth inhibition [3, 8]",growth inhibition ([3]; at 50.0 µM),"growth inhibition [4, 7]","growth inhibition [4, 8]",growth inhibition ([4]; at 50.0 µM),"growth inhibition [5, 7]","growth inhibition [5, 8]",growth inhibition ([5]; at 50.0 µM),"growth inhibition [6, 7]","growth inhibition [6, 8]",growth inhibition ([6]; at 50.0 µM)
O=C(c1ccccc1)N(C1CCCCC1)C1CCCCC1,7%,97% (active),98.1% (active),1%,98% (active),98.5% (active),5%,97% (active),99% (active),-2%,95% (active),98.9% (active),-3%,93% (active),98% (active),5%,97% (active),98.3% (active)
CC(=O)N=C1N(/C=C2\C(=O)Oc3ccccc3C2=O)C(=O)/C(=C/c2cccc(Cl)c2Cl)N1C,5%,89% (active),-7.75%,12%,61%,0.2%,-12%,8%,28.2%,7%,25%,-21.8%,-11%,17%,-37.5%,13%,95% (active),-22.4%
O=C(Nc1ccc(C(F)(F)F)cc1[N+](=O)[O-])C(=O)C(C(=O)c1ccc2ccccc2c1)C1OC(=O)c2ccccc21 (configuration not stated),26%,26%,2.05%,10%,10%,4.85%,8%,8%,13.9%,15%,15%,-28.6%,9%,9%,22.7%,10%,10%,10.2%
COC(=O)c1ccccc1CC1Cc2cccc(C)c2C1=O (configuration not stated),-2%,28%,65.2%,-3%,47%,51%,14%,64%,67.6%,-2%,11%,24.4%,5%,80% (active),79.7% (active),1%,40%,76% (active)
O=C(O)c1cccc(S(=O)(=O)NN2C(=O)CSC2c2c(O)ccc3ccccc23)c1 (configuration not stated),-11%,50%,61.9%,0%,50%,61%,2%,80% (active),91.7% (active),-4%,57%,36.9%,6%,86% (active),83.5% (active),-15%,82% (active),95.2% (active)
COc1ccc(N(C)Sc2ccccc2)cc1,-12%,64%,88.2% (active),18%,65%,49.1%,-14%,24%,67.1%,9%,63%,35.6%,12%,90% (active),69.7%,-10%,97% (active),71.3% (active)
COc1ccc(/C(Cl)=C(\C=O)c2ccc(Cl)cc2)cc1,17%,17%,-4.05%,-10%,2%,7.7%,-17%,22%,27.8%,12%,26%,-8.85%,18%,54%,28.1%,-6%,27%,19.8%
Cc1ccc(OS(=O)(=O)c2ccc(Br)cc2)cc1,2%,5%,-6%,-16%,10%,0.05%,8%,19%,-3.65%,9%,6%,-1%,16%,41%,-7%,3%,31%,12.7%
COc1ccc2c(Cc3cccc([N+](=O)[O-])c3)cncc2c1O,4%,68%,29.8%,-2%,86% (active),35.4%,-6%,65%,24%,4%,76% (active),37.1%,3%,91% (active),85% (active),5%,92% (active),58.8%
Cc1cc(NC(=S)SC(C)C)ccc1Br,5%,99% (active),99.5% (active),0%,100% (active),99.7% (active),2%,99% (active),71.8% (active),-19%,99% (active),98.9% (active),7%,99% (active),99.5% (active),-3%,99% (active),99.3% (active)
COC(=O)C1=CCC[C@H]2C1(C)CCC(C)C21CC(c2ccoc2)OC1=O (some centres not stated),-8%,75% (active),50.5%,8%,85% (active),55.6%,10%,90% (active),72.2% (active),-16%,14%,28.9%,-8%,83% (active),67.2%,10%,87% (active),76.2% (active)
O=C1NC(=S)S/C1=C\c1cc(Cl)ccc1O,4%,-7%,2.85%,-4%,-6%,15.7%,-1%,4%,60.5%,-7%,-18%,-22.4%,-7%,-14%,-4.2%,-5%,-6%,3.05%
COc1ccnc2c1C(=O)c1nc3ccccc3c3ccnc-2c13,14%,89% (active),81.2% (active),-9%,83% (active),79.8% (active),9%,83% (active),81.5% (active),2%,88% (active),80.8% (active),-15%,86% (active),81% (active),23%,92% (active),-21.9%
Cc1ccc(-n2cc(-c3ccc(Cl)cc3)c3c(NN)ncnc32)cc1,-20%,30%,85.7% (active),-11%,65%,87.6% (active),-8%,61%,87.5% (active),-20%,37%,90.3% (active),-19%,53%,87.7% (active),-14%,65%,76.6% (active)
CCN(CC)CCNc1c2ccccc2nc2cccc([N+](=O)[O-])c12,88% (active),97% (active),68.2%,95% (active),99% (active),61.4%,94% (active),99% (active),55%,85% (active),98% (active),86.5% (active),93% (active),99% (active),2.85%,92% (active),97% (active),62.9%
CC(=O)Nc1cccc(Oc2ccc(Br)cc2[N+](=O)[O-])c1,-3%,66%,58.5%,1%,78% (active),10%,9%,94% (active),83.1% (active),0%,47%,24.7%,-1%,63%,42.6%,20%,89% (active),70.5% (active)
CC1=CC2N(C=C1)C(c1ccccc1)=NON2c1cc(C)ccn1 (configuration not stated),-20%,-10%,24.7%,-23%,14%,33%,-1%,23%,62.5%,-39%,7%,25.1%,-44%,-14%,5.7%,-34%,38%,68.9%
O=[N+]([O-])c1ccccc1SCc1ccccc1,17%,47%,85.4% (active),-18%,35%,15.8%,16%,49%,54.7%,15%,43%,44%,-1%,79% (active),30.8%,13%,74% (active),52.6%
O=C(O)/C=C/C(=O)c1ccccc1,7%,76% (active),15.1%,5%,72% (active),57.5%,3%,66%,46.3%,-3%,13%,3.6%,-6%,71% (active),67.2%,6%,80% (active),72% (active)
